Values joined by “and” are separate entries in the source; they are usually repeats but may differ in a detail not shown here. Identical values can stand only once. Active and inactive are the calls of the source.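 Rule for the calls, unless noted: active = compounds whose cell count with miR-34 switched on is under 0.7 times the count with it off; inactive = the rest.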
Legend:
[1] = test system: Aerobactin synthetase IucA (Klebsiella pneumoniae); assay: inhibition of K. pneumoniae IucA enzyme – biochemical, Tocris library, absorbance (AID 1345561; call rule not given here;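 note: 100% = enzyme without compound and 0% = no enzyme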); conditions: purified IucA enzyme assay, absorbance (OD) read-out; stronger effect = lower value;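 tested at 8 µM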
[2] = viability loss with induced miR-34 in A549 – imaging, A549 dox-inducible miR-34, nuclei and caspase counts, primary screen (AID 1347080); conditions: A549 miR-34 inducible, Hoechst nuclei count, 48 h
[3] = galactose survival enhancers in mitochondrial complex I cybrids – cell-based, galactose medium, ATP luminescence, primary screen (AID 1645843;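 active = z-score of at least 1.8 in each of two replicates, scored against plate mean and spread of sample wells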;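 note: positive z means more ATP and so rescue of galactose-driven cybrid death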); conditions: complex I mutant cybrid cells, 72 h, stronger effect = higher value
[4] = stronger effect = lower value, cell number ratio, induced over uninduced
[5] = measured here: relative caspase fold change +Dox/-Dox
[6] = measured here: total cells with miR-34 induction, stronger effect = lower value
[7] = measured here: total cells without miR-34 induction

## CCN(CC)CCO[C@H]1CC[C@@]2(C)C(=CC[C@@H]3[C@@H]2CC[C@]2(C)C(=O)CC[C@@H]32)C1
[1]
  remaining activity: 113% (inactive)
[2]; [4]
  fold change: 0.896 (inactive) and 0.878 (inactive)
[2]; [5]
  fold change: 0.558 and 0.739
[2]; [6]
  cell count: 5320 and 6330
[2]; [7]
  cell count: 5930 and 7220
[3]
  z-score: -0.79 (inactive)

## O=C(O)/C=C/CO
[1]
  remaining activity: 109% (inactive)
[2]; [4]
  fold change: 0.992 (inactive)
[2]; [5]
  fold change: 0.9
[2]; [6]
  cell count: 9440
[2]; [7]
  cell count: 9510
[3]
  z-score: -0.335 (inactive)

## CN1Cc2ccccc2[C@@H]2c3cccc4[nH]cc(c34)C[C@H]21
[1]
  remaining activity: 114% (inactive)
[2]; [4]
  fold change: 0.936 (inactive)
[2]; [5]
  fold change: 0.677
[2]; [6]
  cell count: 4560
[2]; [7]
  cell count: 4870
[3]
  z-score: -0.7 (inactive)

## Fc1ccc(C(OCCN2CCN(C/C=C/c3ccccc3)CC2)c2ccc(F)cc2)cc1
[1]
  remaining activity: 116% (inactive)
[2]; [4]
  fold change: 0.843 (inactive)
[2]; [5]
  fold change: 1.03
[2]; [6]
  cell count: 2280
[2]; [7]
  cell count: 2710
[3]
  z-score: -1.23 (inactive)

## O=Cc1cn(Cc2ccc(Cl)cc2)c2ccccc12
[1]
  remaining activity: 119% (inactive)
[2]; [4]
  fold change: 0.901 (inactive)
[2]; [5]
  fold change: 1.34
[2]; [6]
  cell count: 4020
[2]; [7]
  cell count: 4470
[3]
  z-score: -0.645 (inactive)

## C(=C\c1ccccc1)/CN1CCN(CCOC(c2ccccc2)c2ccccc2)CC1
[1]
  remaining activity: 119% (inactive)
[2]; [4]
  fold change: 0.938 (inactive)
[2]; [5]
  fold change: 0.604
[2]; [6]
  cell count: 5420
[2]; [7]
  cell count: 5780
[3]
  z-score: -1.21 (inactive)

## Cn1c2c(c3ccccc31)CCNCC2
[1]
  remaining activity: 98.4% (inactive)
[2]; [4]
  fold change: 0.896 (inactive)
[2]; [5]
  fold change: 1.23
[2]; [6]
  cell count: 8130
[2]; [7]
  cell count: 9070
[3]
  z-score: -0.23 (inactive)

## O[C@H]1[C@H](O)[C@@H](O)CN2CC[C@H](O)[C@H]12
[1]
  remaining activity: 107% (inactive)
[2]; stronger effect = lower value
  fold change: 0.875 (inactive) and 0.917 (inactive)
[2]; [5]
  fold change: 1.02 and 1.4
[2]; [6]
  cell count: 4910 and 9170
[2]; [7]
  cell count: 5610 and 10000
[3]
  z-score: 0.34 (inactive)

## c1ccc(C2CNCc3ccccc32)cc1 (configuration not stated)
[1]
  remaining activity: 117% (inactive)
[2]; [4]
  fold change: 0.949 (inactive)
[2]; [5]
  fold change: 0.998
[2]; [6]
  cell count: 8070
[2]; [7]
  cell count: 8500
[3]
  z-score: -0.455 (inactive)

## CCOc1cncc(/C=C/CCNC)c1
[1]
  remaining activity: 108% (inactive)
[2]; [4]
  fold change: 0.967 (inactive)
[2]; [5]
  fold change: 1.27
[2]; [6]
  cell count: 8770
[2]; [7]
  cell count: 9060
[3]
  z-score: -0.075 (inactive)

## Cc1cc(C)cc(C(=O)OC2CC3CCC(C2)N3C)c1 (configuration not stated)
[1]
  remaining activity: 86.6% (inactive)
[2]; [4]
  fold change: 0.914 (inactive)
[2]; [5]
  fold change: 1.01
[2]; [6]
  cell count: 8100
[2]; [7]
  cell count: 8850
[3]
  z-score: -0.125 (inactive)

## CCOC(=O)c1ncn2c1CN(C)C(=O)c1cc(N=[N+]=[N-])ccc1-2
[1]
  remaining activity: 97.3% (inactive)
[2]; [4]
  fold change: 0.891 (inactive)
[2]; [5]
  fold change: 1.09
[2]; [6]
  cell count: 7930
[2]; [7]
  cell count: 8900
[3]
  z-score: 0.06 (inactive)
